Only some compounds are listed: those with a hit (about 12% of all), similar ones and a draw of the others.
Pf growth 48h = Primary qHTS for delayed death inhibitors of the malarial parasite plastid, 48 hour incubation | 310,000 compounds, 5.9% hits | Potency, µM (highest dose often 28.7 µM), for the others: at the highest dose activity change, negative = inhibition, actives largely listed as inhibitors | P. falciparum luciferase growth in erythrocytes, 48 h | AID 504832, 2011; note: potency is the fitted concentration of half-maximal effect; % is set by controls: 0 for no effect and ±100 for the full control effect
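Cell-based growth assay: transgenic P. falciparum expressing firefly luciferase, cultured in red cells within RPMI 1640 containing 0.5% w/v Albumax, 24 mM bicarbonate and gentamycin. A drop in luciferase activity indicates inhibition.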
Pf growth 96h = Primary qHTS for delayed death inhibitors of the malarial parasite plastid, 96 hour incubation. 320,000 compounds, 6.9% hits. P. falciparum luciferase reporter growth, 96 h. AID 504834, 2011. Potency, µM (top dose mostly 28.7 µM), for the others: at the top dose activity change, negative = inhibition, actives largely listed as inhibitors; note: potency is the fitted concentration of half-maximal effect; % is set by controls: 0 for no effect and ±100 for the full control effect
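Infected RBCs, 2% Hct / 0.05% parasitemia final; luciferase-reporter P. falciparum; cpd 96 h, 37 C, 5% CO2; luciferase detection reagent; luminescence.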
SARS PLpro yeast = qHTS of Yeast-based Assay for SARS-CoV PLP. Potency, µM (series often up to 32.9 µM), without a hit: top-dose activity, positive = growth rescue, most hits filed as activators. 330,000 compounds, 0.19% hits. S. cerevisiae expressing SARS-CoV PLpro, growth rescue; calls by dose curve; note: potency is the fitted concentration of half-maximal effect; 0% is about no effect; nearly all actives have a fitted effect of over 55% in size
AMA1 RON2 block = qHTS for Inhibitors of AMA1-RON; Towards Development of Antimalarial Drug Lead: Primary Screen | Plasmodium falciparum AMA1 (3D7) - RON2 peptide interaction | AlphaScreen AMA1-biotinylated RON2 peptide binding | Potency, µM (doses to about 58.2 µM), for inactives: at the highest dose activity change, negative = inhibition, usual class: inhibitors | 360,000 compounds, 0.2% hits;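 note: potency is the fitted concentration of half-maximal effect; 0% = vehicle wells and -100% = peptide control; nearly all actives have a fitted effect of over 45% in size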
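AMA1 (3D7) with his tag at 25 nM final met compounds first, then biotinylated RON2 peptide at 25 nM; detection used donor plus acceptor beads, 10 µg/mL apiece, read by AlphaScreen after 30 min at room temperature.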
NS1 inh = qHTS Assay for Inhibitors of Influenza NS1 Protein Function; Potency, µM (top dose mostly 46.1 µM), inactives show at the highest dose activity, positive = more growth; 270,000 compounds, 0.4% hits; AID 2326, 2010; calls by dose curve; note: potency is the fitted concentration of half-maximal effect; actives are rising curves; nearly all actives have a fitted effect of over 50% in size
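Read-out: OD600 growth recovery of NS1-expressing budding yeast. Cells grown overnight at 30C in -URA glucose medium, washed, resuspended and diluted 1:100 in 2% galactose assay medium, pH 6.0. Same strain lacking NS1 served as positive control.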
HCV inhibitor = qHTS Assay for Inhibitors of Hepatitis C Virus (HCV); Potency, µM (titrated, usually from 41.8 µM), for the others: top-dose activity change, negative = inhibition, usual class: inhibitors; 340,000 compounds, 3.4% hits; Huh7.5.1 HCVcc-Cre infection, luciferase reporter, 44 h; note: potency is the fitted concentration of half-maximal effect; % is set by controls: 0 for no effect and ±100 for the full control effect
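Luciferase read-out (15 sec integration) after a 15 min room-temperature substrate step quantifies HCVcc-Cre infection. Cells, 1,000 per well, had compound added 4 h post-plating, then virus at ~0.5 moi, and were cultured 44 h.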
NS1 inh valid = Assay for Inhibitors of Influenza NS1 Protein Function: Hit Validation. shares compounds with NS1 inh. influenza NS1 function cell assay, 15-point titration. activity change, negative = inhibition, % at 32.9 µM. 1,400 tested, under 10 active; calls by dose curve; note: 0% is about no effect
PR8 titer = Assay for Inhibitors of Influenza NS1 Protein Function: Influenza virus replication assay in MDCK cells infected with virus A/PR/8/34 | shares compounds with NS1 inh | MDCK infected influenza A/PR/8/34, virus titer TCID50; hits give low values | virus titer (log TCID50), log10 TCID50 at 5 µM | 95 compounds, 30% hits; call rule not given here
* marks the source's active call; other numbers are inactive results; ? = inconclusive; nt = no result shown; [ ] = remark or other dose. Unless noted, calls come from the whole dose curve; as a rule, active = well fitted curve in the direction sought with a large enough effect; inconclusive = small, poorly fitted or top-dose-only effect, or another doubt; inactive = no such curve, though single readings can be large; an effect the other way counts as inactive or inconclusive.

SMILES	Pf growth 48h	Pf growth 96h	SARS PLpro yeast	AMA1 RON2 block	NS1 inh	HCV inhibitor	NS1 inh valid	others
Cc1ccc(-c2csc(N3CCC(NS(=O)(=O)c4ccc5c(c4)OCCO5)CC3)n2)cc1	?	9.3µM*	-5%	-25%	?	10µM*	-1	PR8 titer=7.7
O=C(N/N=C/c1ccncc1)c1nn(Cc2ccccc2)c(=O)c2ccccc12	-26%	?	-2%	2%	nt	-8%	nt
CCOC(=O)[C@]12CCC=C1N(Cc1ccccc1)C(=O)[C@H](CC(=O)NCC13CC4CC(CC(C4)C1)C3)C2	nt	nt	nt	-8%	nt	nt	nt
O=Cc1cn(CCOc2ccccc2)c2ccccc12	-9%	-15%	-4%	21%	?	12%	nt
Cc1cccc(OCc2nnc(SCC(=O)NC3CCCCC3)n2C)c1	-3%	-6%	0%	16%	3%	-2%	nt
CC(C)N1CCc2c(sc(NC(=O)c3ccc(S(=O)(=O)N(C)CC4CCCO4)cc3)c2C(N)=O)C1 (stereo unspecified)	?	?	-2%	-11%	-4%	?	nt
COC(=O)C1=CN(c2ccc(F)cc2)C(N)=C(C#N)C1c1cccc(F)c1 (stereo unspecified)	nt	nt	nt	19%	nt	nt	nt
O=C(NNc1nc(-c2ccccc2)c2cc(Br)ccc2n1)c1ccc(S(=O)(=O)N2CCOCC2)cc1	2%	4%	7%	45%	11µM*	12%	34
COc1ccc(NC(=O)CN(C)C(=O)C2CCCO2)cc1 (stereo unspecified)	-11%	-19%	5%	-4%	nt	2%	nt
CC1=C(C(=O)N2CCCC(N3CCN(c4ccccc4F)CC3)C2)OCCO1 (stereo unspecified)	1%	-102%	6%	9%	14%	14%	nt
COc1cc(/C=C(\C#N)C(=O)Nc2cccc(C(=O)O)c2)ccc1OCc1ccc(C)cc1	17%	7%	-2%	-3%	-1%	5%	nt
CC(=O)c1c(COC(=O)c2cccnc2)nc2ccccc2[n+]1[O-]	nt	-2%	2%	10%	5µM*	14%	18
CC(=O)Nc1ccc(S(=O)(=O)N(C)c2ccc(OCC(=O)NCCc3ccccc3F)cc2)cc1	nt	nt	nt	-4%	nt	?	nt
O=C(N/N=C/c1cccc2ccccc12)c1cccnc1	nt	12%	-2%	-2%	-2%	7%	nt
Cc1ccc(C2(C)NC(=O)N(CC(=O)NCCC3=CCCCC3)C2=O)cc1 (stereo unspecified)	nt	?	9%	-15%	11µM*	-27%	14
CC1(OC(=O)c2cccs2)C(=O)C=C2C=C3CCCN3C=C2C1=O (stereo unspecified)	62%	42%	-2%	?	?	-6%	34
O=C(NNC1=C(C(=O)C(F)(F)F)CCC1)c1cccnc1	9%	18%	2%	112%	-1%	9%	nt
CCOc1ccc2[nH]c3c(NCCC(C)C)ncnc3c2c1	?	?	1%	2%	-6%	-26%	nt
CC(C)(C)c1nnc(N/N=C/c2ccccc2)n(N)c1=O	-2%	1%	-19%	57%	?	11%	?
COc1ccc(CNS(=O)(=O)CCNC(=O)c2ccc(OC)cc2)cc1	4%	-18%	1%	20%	nt	15%	nt
Fc1ccccc1N1CCN(C2CCN(Cc3c[nH]c4ccccc34)CC2)CC1	nt	3.7µM*	9%	24%	25µM*	?	-16
Cc1cccc(OCC(=O)Nc2ccccc2N2CCCC2)c1C	?	?	-37%	?	nt	?	nt
O=C1c2c(O)cc(O)cc2O[C@H](c2ccc(O)c(O)c2)[C@@H]1O	nt	nt	1%	nt	nt	nt	nt
Cc1ccc(S(=O)(=O)Nc2ccc3nc(-c4cccn4C)[nH]c3c2)cc1	?	nt	-5%	-24%	1.6µM*	11µM*	-34	PR8 titer=8.5
O=C(CCSc1ccccc1)NC1CCCC1	172%	49%	-4%	35%	-8%	18%	nt
SMILES	Pf growth 48h	Pf growth 96h	SARS PLpro yeast	AMA1 RON2 block	NS1 inh	HCV inhibitor	NS1 inh valid	others
O=C(Nc1nnc2n1CCS2)c1ccco1	9%	14%	9%	60%	?	3%	9
O=C1NN(c2ccc(Br)cc2)C(=O)/C1=C\c1ccc(O)cc1O	2%	-50%	-5%	-2%	4µM*	-22%	-14
Cc1[nH]c(=O)[nH]c(=O)c1S(=O)(=O)N1CCCC(C(=O)NCCC2=CCCCC2)C1 (stereo unspecified)	?	?	0%	1%	nt	0%	nt
O=C(NCCc1ccc(Cl)cc1)C1CCC(=O)N1Cc1ccccc1Cl (stereo unspecified)	2%	60%	-2%	8%	-2%	14%	nt
O=C(C1CCCN(S(=O)(=O)c2cccc3nonc23)C1)N1CCC(Cc2ccccc2)CC1 (stereo unspecified)	?	3%	nt	-4%	10µM*	7%	-33
Cc1ccc(C(=O)N2CCN(C3c4cccc5cccc(c45)C3NS(=O)(=O)c3ccccc3)CC2)cc1 (stereo unspecified)	2.1µM*	?	-1%	-3%	11µM*	?	17
CCOc1ccc(C(=O)Cn2cnnc2C#N)cc1	-26%	-21%	1%	5%	?	3%	6
O=C(COC(=O)C1CCN(C(=O)c2ccc(Cl)cc2)CC1)Nc1ccccc1F	0%	22%	7%	3%	nt	20%	nt
O=C(NNc1nc(-c2ccccc2)cs1)c1ccco1	12µM*	1.5µM*	-12%	0%	4µM*	?	11
O=C(Cn1cc2c(n1)CCCC2)NCCCN1CCN(C2CCCCC2)CC1	20%	77%	3%	11%	8.9µM*	-9%	8
COc1cc(NS(=O)(=O)c2ccc(NC(=O)COc3ccccc3Cl)cc2)nc(OC)n1	nt	nt	8%	24%	14µM*	21%	-2
C#CCn1c(=NC(=O)c2cc(Cl)sc2Cl)sc2cc(S(N)(=O)=O)ccc21	13%	-11%	12%	-6%	10µM*	-10%	17
